Results on 16 compounds are retold here after PubChem BioAssay (NCI).

This is part of a sample that, as a whole, favours compounds with a hit. Of some 83,000 tested, about 20% had one in any assay.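 Single-concentration screen, 48 h exposure, 96-well plates. Endpoint: percent growth. Below 10 = active.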 Unmarked numbers belong to inactive results. The source made the active and inactive calls.

Test systems include T-47D breast; BT-549 breast; MDA-MB-435 melanoma; SW-620 colon; MCF7 breast; HCT-116 colon; HCC-2998 colon; KM12 colon.
What all share (experiment): NCI-60 one-dose screen, 48 h (100 = growth as untreated, 0 = no growth, -100 = all killed)
Details in all cases: 10 µM unless noted

As for `O=C(Nc1nc2ccc(S(=O)(=O)Nc3ccc(C4(C(F)(F)F)CC4)cc3)cc2[nH]1)c1cnccn1`, the growth with T-47D breast was 31.7%; in the experiment with BT-549 breast, 44.6%; in the experiment on MDA-MB-435 melanoma it was -29.8% (active); in the experiment with SW-620 colon it was 18.5%; in the experiment on MCF7 breast, 18.2%; in the experiment with HCT-116 colon, 26.2%. Also, the growth with HCC-2998 colon was 63.4%; in the experiment on KM12 colon, 9.67% (active).
As to `O=C(O)/C=C\C(=O)N1C/C(=C\c2ccccc2Cl)C(=O)/C(=C/c2ccccc2Cl)C1`, the growth with T-47D breast is 7.54% (active); in the experiment with BT-549 breast it was -57% (active); in the experiment on MDA-MB-435 melanoma, -11.3% (active); in the experiment with SW-620 colon, -50% (active); in the experiment with MCF7 breast it was 3.37% (active); in the experiment with HCT-116 colon, -97.2% (active). In addition, the growth in the experiment on HCC-2998 colon is -91.8% (active).
With `CN1CCN(c2c(F)cc(NC3=C(Cl)C(=O)c4ncccc4C3=O)cc2F)CC1`, the growth with T-47D breast is 16.1%; with BT-549 breast it was 106%; in the experiment on MDA-MB-435 melanoma, 21%; in the experiment with SW-620 colon it was -68.4% (active); in the experiment on MCF7 breast, -58.3% (active); in the experiment with HCT-116 colon, -11.3% (active). The growth with HCC-2998 colon was 108%.
In the case of `COc1ccc(-c2nc(SCC(C)C)nc(N/N=C(/C)c3ccc(OC)c(OC)c3)c2C#N)cc1`, the growth was 54.7% in the experiment on T-47D breast; 97.8% in the experiment with BT-549 breast; 87.9% in the experiment on MDA-MB-435 melanoma; 84.4% in the experiment with SW-620 colon; 80.6% in the experiment with MCF7 breast; 96.6% in the experiment on HCT-116 colon. For the same compound, the growth with HCC-2998 colon was 92.4%.
`COc1ccc(CC(C)=C(c2ccc(OCCN(C)C)cc2)c2ccc(OCCN(C)C)cc2)cc1`: the growth in the experiment with T-47D breast was 84.5%; in the experiment with BT-549 breast, 78.3%; in the experiment with MDA-MB-435 melanoma, 61.9%; in the experiment on SW-620 colon, 48.1%; in the experiment on MCF7 breast it was 69.7%; in the experiment on HCT-116 colon, 22%. The growth in the experiment on HCC-2998 colon was 89%.
In the case of `O=S(=O)(O)c1cc(O)c2c(N=Nc3ccc(Nc4ccccc4)c4c(S(=O)(=O)O)cccc34)cc(S(=O)(=O)O)cc2c1`, the growth in the experiment with T-47D breast was 100%; in the experiment with BT-549 breast, 100%; in the experiment with MDA-MB-435 melanoma, 115%; with SW-620 colon it was 103%; with MCF7 breast it was 105%; in the experiment with HCT-116 colon, 105%. In addition, the growth in the experiment with HCC-2998 colon was 102%.
With `O=C(N/N=C/c1ccc(F)cc1)c1ccccc1Nc1cccc(C(F)(F)F)c1`, the growth was 88.2% with T-47D breast; 105% in the experiment with BT-549 breast; 100% in the experiment on MDA-MB-435 melanoma; 96% with SW-620 colon; 106% with MCF7 breast; 111% in the experiment with HCT-116 colon. Further, in the experiment on HCC-2998 colon, the growth was 107%.
Turning to `COc1ccc(-c2nc(SC)nc(N3CCOCC3)c2C#N)cc1`, the growth with T-47D breast is 72.9%; in the experiment with BT-549 breast, 83.7%; with MDA-MB-435 melanoma, 99.3%; in the experiment on SW-620 colon, 103%; in the experiment with MCF7 breast, 90.6%; in the experiment on HCT-116 colon, 103%. Besides, in the experiment on HCC-2998 colon, the growth was 99.7%.
For `CCCCCCc1nc2nc(Cl)c(Cl)nc2[nH]1`, the growth in the experiment with T-47D breast was 22.7%; in the experiment with BT-549 breast, 66.5%; with MDA-MB-435 melanoma, 61.9%; in the experiment on SW-620 colon, 87.6%; in the experiment on MCF7 breast, 64.4%; with HCT-116 colon it was 57.1%. Moreover, the values for the growth in the experiment on HCC-2998 colon and in the experiment with KM12 colon were 61.3% and 47.6%, respectively.
Take `C=C(C)[C@@H]1CC[C@]2(C=O)CC[C@]3(C)[C@H](CC[C@@H]4[C@@]5(C)CCCNC(C)(C)[C@@H]5CC[C@]43C)[C@@H]12`: the growth was 57.8% in the experiment with T-47D breast; 88.7% in the experiment with BT-549 breast; 66.6% in the experiment on MDA-MB-435 melanoma; -31.4% (active) in the experiment on SW-620 colon; 30% in the experiment on MCF7 breast; 25.4% in the experiment on HCT-116 colon. In addition, the growth with HCC-2998 colon was 41.6%; with KM12 colon, 58.6%.
Regarding `CCCCCCCC(=O)Nc1nc2[nH]c(CN3CCN(Cc4cccc(I)c4)CC3)c(CN3CCN(Cc4cccc(I)c4)CC3)c2c(=O)[nH]1`, the growth in the experiment with T-47D breast was -62% (active); in the experiment with BT-549 breast, -4.02% (active); in the experiment on MDA-MB-435 melanoma it was -75.8% (active); in the experiment on SW-620 colon, -73.7% (active); in the experiment on MCF7 breast it was -93.6% (active); in the experiment with HCT-116 colon, -100% (active). Moreover, the growth was -94.6% (active) with HCC-2998 colon and -80.5% (active) with KM12 colon.
On to `C=C(C)[C@@H]1CC[C@]2(C(=O)O)CC[C@]3(C)[C@H](CC[C@@H]4[C@@]5(C)C[C@@H](CC#Cc6ccc(Br)cc6)C(=O)C(C)(C)[C@@H]5CC[C@]43C)[C@@H]12`, for which the growth with T-47D breast was 48.3%; in the experiment on BT-549 breast, 69.8%; in the experiment with MDA-MB-435 melanoma it was 42.4%; in the experiment with SW-620 colon it was 42.1%; in the experiment on MCF7 breast, 49%; in the experiment with HCT-116 colon, 39.4%. The growth with HCC-2998 colon was 61.4%; with KM12 colon, 40.3%.
Turning to `CC(C)(O)C1CCCN1C(=O)c1ccccc1I` (stereo unspecified), the growth was 85.7% in the experiment on T-47D breast; 133% with BT-549 breast; 93.2% in the experiment with MDA-MB-435 melanoma; 95.4% in the experiment with SW-620 colon; 91.6% in the experiment with MCF7 breast; 68.9% in the experiment on HCT-116 colon. Further, the growth in the experiment on HCC-2998 colon is 112%; in the experiment with KM12 colon it was 94.3%.
On to `O=C(Nc1sc2c(c1C(=O)O)CCCC2)c1cccc(C(F)(F)F)c1`, for which the growth with T-47D breast was 73.4%; in the experiment on BT-549 breast, 93.1%; in the experiment with MDA-MB-435 melanoma, 86.2%; with SW-620 colon it was 90.6%; in the experiment on MCF7 breast, 63.5%; with HCT-116 colon, 80.2%. For the same compound, the growth in the experiment on HCC-2998 colon was 101%; with KM12 colon it was 89.9%.
In the case of `Cc1c2c(cc[n+]1Cc1ccccc1)c1ccc(OCc3ccccc3)cc1n2Cc1ccccc1`, the growth was -4.02% (active) in the experiment with T-47D breast; -90.4% (active) in the experiment with BT-549 breast; -93.8% (active) in the experiment with MDA-MB-435 melanoma; -88.1% (active) in the experiment with SW-620 colon; -23.1% (active) in the experiment on MCF7 breast; -95.6% (active) in the experiment on HCT-116 colon. Moreover, the growth in the experiment on HCC-2998 colon is -81.8% (active); with KM12 colon, -98.4% (active).
For the compound `Cc1cc2cc3cc(C)c(N)cc3[n+](C)c2cc1N`, the growth in the experiment on T-47D breast was 8.77% (active); in the experiment with BT-549 breast, 9.11% (active); with MDA-MB-435 melanoma, 9.46% (active); with SW-620 colon, 9.45% (active); in the experiment on MCF7 breast it was 8.32% (active); with HCT-116 colon it was 3.49% (active). Besides, the growth is 9.7% (active) with HCC-2998 colon and 5.06% (active) in the experiment on KM12 colon.
